Screens as filed in PubChem.
D3 ag = activates the human D3 dopamine receptor | P35462 | D3R DiscoveRx beta-arrestin cells, luminescence, 90 min | max activation, % | actives 0.58% (n = 410,000); in the data active = max activation above about 30%
Target sequence (P35462 whole entry, looked up): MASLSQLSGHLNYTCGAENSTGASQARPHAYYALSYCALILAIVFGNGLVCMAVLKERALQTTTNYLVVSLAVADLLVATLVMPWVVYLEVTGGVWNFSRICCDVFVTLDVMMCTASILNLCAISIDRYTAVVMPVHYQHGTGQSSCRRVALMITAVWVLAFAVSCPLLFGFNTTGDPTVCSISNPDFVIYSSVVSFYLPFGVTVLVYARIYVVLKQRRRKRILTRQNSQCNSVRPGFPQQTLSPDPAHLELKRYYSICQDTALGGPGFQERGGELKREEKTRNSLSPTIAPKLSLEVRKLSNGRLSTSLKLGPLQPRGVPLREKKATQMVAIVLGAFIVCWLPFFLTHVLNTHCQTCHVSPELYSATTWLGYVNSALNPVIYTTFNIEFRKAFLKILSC
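Agonist-mode cell screen: cells plated at 1500/well and incubated overnight at 37 °C, then exposed to library compounds for 90 min at 37 °C. Detection reagent was added for 30–60 min at room temperature, and luminescence was read.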
DRD3 antagonist = blocks the human D3 dopamine receptor | P35462 | D3R cells, DiscoveRx beta-arrestin luminescence, antagonist mode; hits give low values | max response, negative = inhibition, % | actives 2.5% (n = 360,000) | AID 652054; in the data active = max response below about -50%; inconclusive = no clear call, values can overlap the other calls
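Cells expressing the human receptor were seeded at 1500 cells/well, incubated overnight at 37 degrees C in 5% CO2, then exposed to library compounds with dopamine controls for 90 minutes at 37 degrees C before luminescent detection.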
KB-3-1 cytotox = KB-3-1 parental cell cytotoxicity; KB-3-1 viability, CellTiter-Glo ATP luminescence, 72 h; actives 1.4% (n = 400,000); Potency, µM (highest dose often 46.1 µM), most hits filed as cytotoxic; AID 1347075; note: nearly all actives have a fitted effect of over 60% in size
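Cells are dispensed, compounds pinned in, plates held at 37 °C for 72 h, then CellTiter-Glo is added and luminescence read after 10 minutes. Cell line: parental KB-3-1 in phenol-red-free DMEM, 10% FBS.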
SW480 rerep = inducers of DNA re-replication in SW480 colon cancer cells. AID 624297. actives 1.8% (n = 340,000). SW480 DNA re-replication, Hoechst DNA content imaging, 48 h. Potency, µM (top dose mostly 46.1 µM), actives largely listed as activators; note: nearly all actives have a fitted effect of over 55% in size
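Cells (250 per well) received 23 nL compound or DMSO by pin tool and were kept 48 hr at 37 C, 5% CO2. Nuclei were then stained with Hoechst for 40 min and scanned for DNA content.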
KB-V1 MDR tox = KB-V1 MDR subline cytotoxicity; actives 3.4% (n = 400,000); AID 1347076; Potency, µM (titrated, usually from 46.1 µM), usual class: cytotoxic; KB-V1 MDR cells viability, CellTiter-Glo, 72 h; note: nearly all actives have a fitted effect of over 60% in size
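Following 72 h at 37 degrees C with compound, KB-V1 cell viability was read by CellTiter-Glo luminescence, medium being phenol-red-free DMEM plus 10% FBS; concentration-response parameters came from normalized, curve-fitted qHTS data.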
MCF10A rerep = induces DNA re-replication in MCF 10a normal breast cells; MCF 10A DNA re-replication, Hoechst nuclear intensity, 48 h; Potency, µM (highest dose often 46.1 µM), usual class: activators; actives 2.9% (n = 350,000); AID 624296; note: nearly all actives have a fitted effect of over 50% in size
Each line names hits and unclear results; the compound was inactive in the other large screens. Hits are enriched below; roughly 8.9% of the tested compounds scored in any of these assays. Unless noted, calls come from the whole dose curve; as a rule, active = well fitted curve in the direction sought with a large enough effect; inconclusive = small, poorly fitted or top-dose-only effect, or another doubt; inactive = no such curve, though single readings can be large; an effect the other way counts as inactive or inconclusive.

Cc1cccc(C)c1OCc1nc2ccccc2c(=O)n1/N=C/c1c[nH]c2ccccc12	KB-3-1 cytotox inconclusive, KB-V1 MDR tox inconclusive
COc1ccc(N2CCN(C3CCCN(Cc4cccc(C(C)=O)c4)C3)CC2)cc1 (configuration not stated)	DRD3 antagonist inconclusive, MCF10A rerep 23.1µM
CCSc1nnc(-c2ccc(S(=O)(=O)NCc3cccs3)cc2)o1	DRD3 antagonist -66, KB-V1 MDR tox 21µM, MCF10A rerep inconclusive
Cc1ccc(S(=O)(=O)n2nc(OC(=O)c3c(-c4ccccc4Cl)noc3C)cc2N)cc1	DRD3 antagonist -58, KB-3-1 cytotox inconclusive, MCF10A rerep inconclusive
Cc1ccc(-c2[nH]ncc2/C=N/n2c(COc3ccccc3C)nc3ccccc3c2=O)cc1	KB-3-1 cytotox inconclusive, SW480 rerep inconclusive, KB-V1 MDR tox inconclusive, MCF10A rerep 5.8µM
Cc1cccc(OCCC(=O)Nc2ccc(C)c(S(=O)(=O)N3CCOCC3)c2)c1	KB-3-1 cytotox inconclusive
CCc1cccc(NC(=O)C(Cc2ccccc2)NS(=O)(=O)c2ccc3c(c2)oc(=O)n3C)c1 (configuration not stated)	none (no result: DRD3 antagonist, SW480 rerep, MCF10A rerep)
COc1cccc(N2CCN(C(=O)Cn3c(-c4cccs4)cc4ccccc43)CC2)c1	KB-V1 MDR tox inconclusive (no result: DRD3 antagonist, SW480 rerep, MCF10A rerep)
CC1(C(=O)Nc2cccc(-n3cnnn3)c2)Cc2ccccc2C(=O)O1 (configuration not stated)	KB-V1 MDR tox 11.6µM
CCC(=O)N1CCc2cc(Br)cc(S(=O)(=O)CCC(=O)NCCc3cccc(C)c3)c21	none (no result: DRD3 antagonist, KB-3-1 cytotox, SW480 rerep, KB-V1 MDR tox, MCF10A rerep)
OC(COCc1ccccc1)CN1CCN(c2ccccc2)CC1 (configuration not stated)	DRD3 antagonist inconclusive
COc1cccc(CN(C)C(=O)Cc2c[nH]c3ccccc23)c1OC	KB-V1 MDR tox inconclusive, MCF10A rerep inconclusive
Cc1cccc(C)c1NC(=O)CN(C)C(=O)c1ccc(-c2cccc(C(F)(F)F)c2)o1	SW480 rerep 4.11µM
CCOC(=O)c1ccc(Nc2c(CC)c(C)nc3ncnn23)cc1	KB-V1 MDR tox 23µM, MCF10A rerep inconclusive
Cc1ccc(-c2cc(-c3ccccc3)nc(N/N=C/c3cccnc3)n2)cc1	SW480 rerep inconclusive, KB-V1 MDR tox inconclusive, MCF10A rerep 9.2µM
CCOc1cc(/C=N\NC(N)=O)cc(Br)c1OC(C)C	KB-3-1 cytotox 7.3µM, SW480 rerep inconclusive, KB-V1 MDR tox 12µM, MCF10A rerep inconclusive
C=CC[n+]1c(-c2ccc(OC)cc2)csc1NNC(=O)Nc1ccccc1	KB-V1 MDR tox 23µM
O=C(NCC(c1ccc2c(c1)OCO2)N1CCOCC1)c1ccc(F)cc1 (configuration not stated)	none (no result: DRD3 antagonist, SW480 rerep, MCF10A rerep)
O=C(OCC(=O)N1CCCCCC1)c1ccc(S(=O)(=O)N2CCOCC2)cc1	none
Cc1ccc2cc3c(nc2c1)OCC3	SW480 rerep 8.2µM
COC(=O)c1scc(-c2ccc(C)cc2)c1S(=O)(=O)Nc1cc(C)ccc1OC	KB-3-1 cytotox inconclusive (no result: DRD3 antagonist, SW480 rerep, MCF10A rerep)
COc1ccc(CNC(=O)C2CC(c3ccc(F)cc3)=NO2)cc1 (configuration not stated)	MCF10A rerep inconclusive
Fc1ccc(-n2nc(-c3ccccc3)c3cnc4ccccc4c32)cc1Cl	none (no result: DRD3 antagonist, SW480 rerep, MCF10A rerep)
CNc1ccccc1C(C)(C)c1cc(-c2ccc(F)cc2)no1	KB-3-1 cytotox 8.2µM, KB-V1 MDR tox inconclusive (no result: SW480 rerep)
Clc1cccc(N2CCN(c3nc4ccccc4c4nc(-c5cccnc5)nn34)CC2)c1	none (no result: DRD3 antagonist, SW480 rerep, MCF10A rerep)
COc1ccc(Cn2c(/C=C/c3ccccc3)nc3ccccc32)cc1	KB-3-1 cytotox inconclusive, SW480 rerep inconclusive, KB-V1 MDR tox 13µM, MCF10A rerep inconclusive
CCN1C(=O)c2ccccc2S(=O)c2ccc(C(=O)NCc3ccc(C)cc3)cc21 (configuration not stated)	none (no result: DRD3 antagonist, SW480 rerep, MCF10A rerep)
CSc1ccccc1C(=O)C1CCCN(C(=O)CCN2CCCO2)C1 (configuration not stated)	none
CC1CCN(CCCNC(=O)C2CCCN(c3ncnc4c3nc3n4CCCCC3)C2)CC1 (configuration not stated)	SW480 rerep inconclusive
CC1CCCC/C1=N/Nc1ccc([N+](=O)[O-])cc1[N+](=O)[O-] (configuration not stated)	none
Fc1ccc(NC(=S)NNc2ncc(C(F)(F)F)cc2Cl)c(F)c1	DRD3 antagonist -75, KB-3-1 cytotox 21µM, SW480 rerep inconclusive, KB-V1 MDR tox 15µM
Cc1ccc(C(C[N+](=O)[O-])c2c(C)[nH]n(-c3ccccc3)c2=O)cc1 (configuration not stated)	DRD3 antagonist -63.5, SW480 rerep inconclusive, MCF10A rerep inconclusive
O=C1C2C3C=CC(C3)C2C(=O)N1/N=C/c1ccc(-c2ccccc2[N+](=O)[O-])o1 (configuration not stated)	MCF10A rerep inconclusive
CC1(C)CC(=O)C2=C(C1)NC(Nc1nc3ccccc3o1)=NC2c1cccc(F)c1 (configuration not stated)	none (no result: D3 ag, DRD3 antagonist, SW480 rerep, MCF10A rerep)
COC(=O)[C@@]12C[C@@H](CC(=O)NCc3cccc(C(F)(F)F)c3)C(=O)N(CCc3ccc(OC)c(OC)c3)C1=CCC(C)(C)C2	KB-3-1 cytotox inconclusive, KB-V1 MDR tox 16µM (no result: SW480 rerep, MCF10A rerep)
O=C(O)Cn1c(SCc2ccccc2)nc2ccccc21	DRD3 antagonist -53
COc1cc2nc(SCc3ccc(Cl)cc3)n3nc(CCn4nc(C)cc4C)nc3c2cc1OC	KB-V1 MDR tox inconclusive (no result: DRD3 antagonist, SW480 rerep, MCF10A rerep)
Cc1nn(CC(C)C(=O)N2CCN(S(=O)(=O)c3ccc(Cl)cc3)CC2)c(C)c1C (configuration not stated)	KB-V1 MDR tox 21µM
CCC(=O)NC(C)c1cc(Cl)c2cccnc2c1O (configuration not stated)	KB-3-1 cytotox 8.2µM, SW480 rerep inconclusive, MCF10A rerep inconclusive (no result: D3 ag, DRD3 antagonist)
O=C(Nc1ccccc1OCc1cc(=O)n2ccccc2n1)Nc1ccccc1C(F)(F)F	none (no result: DRD3 antagonist, KB-3-1 cytotox, SW480 rerep, KB-V1 MDR tox, MCF10A rerep)
O=C(COc1ccc(Cl)cc1Cl)Nc1ccc(C(=O)OC2CCCCC2)cc1	none (no result: DRD3 antagonist, SW480 rerep, MCF10A rerep)
CC(C)(C)c1ccc(OCCNC(=S)Nc2ccccc2)cc1	DRD3 antagonist inconclusive, SW480 rerep inconclusive, KB-V1 MDR tox inconclusive
CC(=O)Nc1ccc(C(=O)N2CCCCC2c2cc(C(=O)Nc3cccc(C#N)c3)no2)cc1 (configuration not stated)	KB-3-1 cytotox inconclusive (no result: SW480 rerep, MCF10A rerep)
C[C@@]12C(=O)Nc3ccc(Cl)cc3C(=O)N1[C@H]1c3cc(Cl)ccc3OC[C@@H]1[C@@H]2c1ccccc1	SW480 rerep inconclusive
CCc1nnc2c(Nc3ccc(N(CC)CC)cc3C)nc3ccccc3n12	none (no result: DRD3 antagonist, SW480 rerep, MCF10A rerep)
Cn1cc(S(=O)(=O)c2ccc(Cl)cc2)c(=O)c2cc(F)c(N3CCCC3)cc21	none (no result: DRD3 antagonist, SW480 rerep, MCF10A rerep)
